This is one part of a sample in which hits are shown more often than they occur.
ALR inh – human ALR oxidase inhibition via reduced H2O2 | purified ALR, DTT oxidation, H2O2 HRP-luminol luminescence | inhibition, % (concentration not given with the values) | hit rate 3.8% among 290,000 | AID 485317;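 active = mean replicate inhibition above about 79%, with every replicate also reaching it, limit read from the data; inconclusive = only one of the two criteria met; inactive = mean below limit and not every replicate reaching it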
GC-B act – GC-B (human) receptor activation; hit rate 0.11% among 370,000; activation, % at 10 µM; P20594; HEK293-GC-B cells, CNP EC30, cGMP TR-FRET; 0% at EC30 CNP, 100% saturating CNP;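 active = activation at 10 µM reaching about 35% in either raw or pattern-adjusted values, limit read from the data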
GC-A act – GC-A (human) enzyme activation; AID 1671463; HEK293 GC-A cells, cGMP TR-FRET, EC30 ANP; 0% at EC30 ANP, 100% saturating ANP; hit rate 0.14% among 370,000; P16066; activation, % at 10 µM; in the data active = activation above about 40%
HDAC3 inh – inhibitors of human histone deacetylase 3; inhibition, % at 8.3 µM; recombinant HDAC3, fluorogenic peptide/trypsin coupled, fluorescence; AID 2718; O15379; hit rate 0.15% among 320,000; in the data active = inhibition above about 26%, passing the limit was not always enough; inconclusive = no clear call, values can overlap the other calls
Target sequence (O15379 whole entry, looked up): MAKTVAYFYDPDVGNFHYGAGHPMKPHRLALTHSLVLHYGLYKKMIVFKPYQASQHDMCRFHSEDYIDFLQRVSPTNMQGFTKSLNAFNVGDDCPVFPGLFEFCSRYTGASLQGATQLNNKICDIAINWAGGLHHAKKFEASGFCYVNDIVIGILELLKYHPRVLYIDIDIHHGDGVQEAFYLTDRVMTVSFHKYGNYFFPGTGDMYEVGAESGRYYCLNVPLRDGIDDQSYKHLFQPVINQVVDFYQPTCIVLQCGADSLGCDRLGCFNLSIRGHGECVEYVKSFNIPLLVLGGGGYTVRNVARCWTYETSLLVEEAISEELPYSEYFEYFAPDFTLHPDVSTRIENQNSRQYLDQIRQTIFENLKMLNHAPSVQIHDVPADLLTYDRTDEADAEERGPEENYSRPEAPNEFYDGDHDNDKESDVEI
A number is an active result; n = inactive; u = inconclusive; x = not tested or not shown.

SMILES | ALR inh | GC-B act | GC-A act | HDAC3 inh
CC(C)(C)NC(=O)CN(Cc1ccc2c(c1)OCO2)C(=O)CNS(=O)(=O)c1ccccc1 | n | n | n | n
Cc1ccc(S(=O)(=O)/N=C(\Sc2ccccc2)c2ccccc2)cc1 | 98 | n | n | n
Cn1ncc(Cl)c1C(=O)N1CCN(c2ccc(Cl)c(Cl)c2)CC1 | n | n | n | n
CCN(CC)C(=O)CSc1nc(O)cc(=O)n1C | n | n | n | n
O=C(CSc1nc(=O)n(CCCN2CCOCC2)c2c1CCCC2)Nc1ccc(F)cc1 | n | n | n | n
Oc1ccc(C=Nc2ccc(N3CCOCC3)cc2)c(O)c1 | 98.6 | n | n | n
c1ccc2c(Nc3ccc4c(c3)OCCO4)c3c(nc2c1)CCC3 | 80 | n | n | n
COc1ccc(C(=O)N[C@H](C(=O)N2CCN(c3ccccc3F)CC2)C(C)C)cc1 | n | n | n | n
Cc1nn(-c2ccccc2)c2[nH]c(=O)c(CNc3ccc(N4CCOCC4)cc3)cc12 | 97 | n | n | n
CCCCc1c(O)nc(SCC(=O)Nc2cccc3ccccc23)n(-c2ccccc2OC)c1=O | n | n | n | n
COc1ccc(CN2C(=O)c3cccc4cccc2c34)cc1F | n | n | n | n
Cc1ccc(C(=O)CSc2nc(C)cc(=O)[nH]2)cc1 | 98 | n | n | n
CC(=O)OCC1OC(n2c(-c3ccc(Cl)cc3)ccc(C#N)c2=S)C(OC(C)=O)C(OC(C)=O)C1OC(C)=O (stereo not given) | x | n | n | x
N#Cc1ccc(-c2ccc(OCC(=O)NCCCN3CCCC3=O)cc2)cc1 | 99 | n | n | n
O=C1CSC(c2ccccc2[N+](=O)[O-])N1c1ccccc1 (stereo not given) | 99.4 | n | n | n
CCC(=O)NCCSc1c[nH]c2ccccc12 | n | n | n | n
COc1ccc(Nc2nc(N)c3ccccc3n2)c(OC)c1 | 84 | n | n | n
O=C([C@@H]1C[C@H]1c1ccccc1)N1CCC(Oc2cccnc2)CC1 | x | n | n | x
O=C(c1ccc2c(c1)OCO2)N1CCN(c2ccccc2)CC1 | 98 | n | n | n
CC(C)c1ccc(NC2CCCN(C(=O)CN3CCOC3=O)C2)cc1 (stereo not given) | n | n | n | n
COc1cc(Cn2c3ccc(NC(=O)NCc4ccc(F)cc4)cc3c(=O)n2C)ccc1F | x | n | n | x
O=C(NC1CCCCC1)C(c1ccncc1)N(C(=O)c1csnn1)c1ccccc1F (stereo not given) | n | n | n | n
COc1ccc(CC(=O)N2CCN=C2SCc2ccc([N+](=O)[O-])cc2)cc1 | 99.2 | n | n | n
COc1ccc(C(=O)n2nc(-c3ccc(OC)cc3)nc2N)cc1 | n | n | n | 59
COc1ccc(NC(=O)CSCc2ccccc2C)cc1 | 84 | n | n | n
SMILES | ALR inh | GC-B act | GC-A act | HDAC3 inh
O=C1CSC(c2ccccc2[N+](=O)[O-])N1c1cccc(F)c1 (stereo not given) | 98.8 | n | n | n
COc1ccc(NC(=O)COC(=O)CCOc2ccccc2C)cc1Cl | 98 | n | n | n
COC(=O)[C@]12CCCCC=C1N(CCc1ccc(OC)c(OC)c1)C(=O)[C@H](CC(=O)NCC1CCCCC1)C2 | x | n | n | x
CCOC(=O)c1c(N2C(=O)Nc3ccccc3N2O)sc2c1CCCC2 | 93 | n | n | n
Cc1ccc(-c2cc(C(=O)Nc3ccc(S(=O)(=O)Nc4ncccn4)cc3)[nH]n2)c(O)c1C | n | n | n | n
Cc1ccc(S(=O)(=O)/N=C(\CN2CCOCC2)N2CCCC2)cc1 | n | n | n | n
O=C(NC(=S)Nc1cccc(NC(=O)c2ccc(Cl)cc2Cl)c1)c1cccs1 | n | n | n | n
Fc1ccc(Nc2c3c(nc4ccccc24)CCC3)cc1 | 95 | n | n | n
COc1ccccc1-n1c(SCC(=O)Nc2ccc(C)cc2)nc(O)cc1=O | 98 | n | n | n
Cc1nnc(SCC(=O)NC(C)(C)C)n1NCc1ccc(N(C)C)cc1 | 81 | n | n | n
COc1cccc(/C=N/N2CCN(C)CC2)c1 | n | n | n | n
O=C(Cn1cc(C(F)(F)F)ccc1=O)NC1CCCC1 | n | n | n | n
CC1=CC(=O)C(C2CCCCC2)=C/C1=N\OS(=O)(=O)c1ccccc1 | x | n | n | x
COc1ccc(OC)c(C2CC(=O)N3CN(c4ccccc4)CSC3=C2C#N)c1 (stereo not given) | n | n | n | 54
Cc1ccc(C(=O)N2CCN=C2SCc2ccc([N+](=O)[O-])cc2)cc1 | 98.7 | n | n | n
O=c1[nH]nc(-c2ccc[nH]2)[nH]1 | x | n | n | x
CC(C)C(=O)NCCSc1c[nH]c2ccccc12 | 99.1 | n | n | n
CCOC(=O)N1CCN(C(=O)CSCC(=O)Nc2nc(-c3ccc(Cl)s3)cs2)CC1 | n | n | 42 | n
COc1ccc(Nc2c3c(nc4ccccc24)CCCC3)cc1OC | 99 | n | n | n
CCc1cc(-c2n[nH]c(=S)n2N)n(C)n1 | 95 | n | n | n
COc1cc(/C(C)=N/NC(=O)C(O)(c2ccccc2)c2ccccc2)ccc1O | 98.4 | n | n | n
CN(C(=O)COC(=O)c1ccccc1SCC(=O)N1CCCC1)C1CCS(=O)(=O)C1 (stereo not given) | n | n | n | n
O=C(Cc1ccccc1)N1CCN=C1SCc1ccc([N+](=O)[O-])cc1 | x | n | n | n
Cc1cc(C)n(-c2ccc(C(=O)Nc3nc4ccccc4s3)cc2)n1 | n | n | n | n
COc1ccc(N2CCN(C(=O)Cc3ccc(C)cc3)CC2)cc1 | 79.6 | n | n | n
SMILES | ALR inh | GC-B act | GC-A act | HDAC3 inh
CCOc1ccc(NC(=S)NC(C)C(c2ccccc2)N2CCN(C)CC2)cc1 (stereo not given) | n | n | n | n
Cc1ccccc1S(=O)(=O)NNC(=O)C(=O)NNc1ccccn1 | 99 | n | n | n
C[C@@H]1CCCCO[C@@H](CN(C)S(=O)(=O)c2ccccc2)[C@@H](C)CN([C@H](C)CO)C(=O)c2cc(NS(=O)(=O)c3ccc(F)cc3)ccc2O1 | x | n | n | x
O=C(Nc1cccc([N+](=O)[O-])c1)c1[nH]ncc1Cl | 96 | n | n | n
CN(CC(=O)NCCCc1ccccc1)S(=O)(=O)c1ccc(Br)cc1 | n | n | n | n
C[C@H](CO)N1C[C@H](C)[C@@H](CN(C)Cc2ccncc2)Oc2ccc(NC(=O)CCCCCC(=O)Nc3ccccc3N)cc2C1=O | n | n | n | 90
COC(C[C@@H](O)C[C@@H](O)COCc1ccccc1)OC | x | n | n | x
CC(C)C[C@@H](CSc1ccccc1)N1CCN(CCc2ccccc2)CCC1=O | n | n | n | n
O=c1[nH]c(=S)[nH]c2sc3c(c12)CCCCCC3 | n | n | n | n
Cc1cccc(S(=O)(=O)Nc2nc3ccccc3nc2Nc2cccc(C(=O)O)c2)c1 | 98 | n | n | n
COc1ccc(OC)c(S(=O)(=O)CC(=O)c2cc3ccccc3oc2=O)c1 | x | n | n | x
Cc1cc(=O)[nH]c(SCC(=O)c2ccc(O)c(O)c2)n1 | 99 | n | n | n
Cc1ccc(NC(=O)CSc2ccc3c(c2)OCCO3)nc1 | 97.8 | n | n | n
CCCCOCCCNC(=O)C[C@@H]1C[C@@]2(C(=O)OC)CCCCC=C2N(Cc2ccc(Cl)cc2Cl)C1=O | x | n | n | x
N#CCC(=O)Nc1ccc(C(=O)NCc2ccccn2)cc1 | 99 | n | n | n
CCCC(=O)n1nc(-c2ccc(OC)cc2)nc1N | x | n | n | n
COc1cccc(C(=O)C2CCCN(C(=O)CCC3=NNC(=O)CC3)C2)c1 (stereo not given) | n | n | n | n
Cc1ccccc1CN1CCCCC(NC(=O)C2CCCC2)C1=O (stereo not given) | x | n | n | x
